Hits are enriched below; roughly 2.5% of the tested compounds scored in any of these assays.
Cruzain noTriton: inhibitors of Trypanosoma cruzi cruzain without detergent | Potency, µM, for inactives: max response, negative = inhibition, hits mostly inhibitors | actives 2.3% (n = 200,000) | purified cruzain, Z-FR-AMC fluorescence, no detergent;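 also: plate controls were enzyme without inhibitor for no effect and buffer without enzyme for full effect; nearly all actives have a fitted effect of over 40% in size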
Target sequence (P25779 123-467 limits assumed): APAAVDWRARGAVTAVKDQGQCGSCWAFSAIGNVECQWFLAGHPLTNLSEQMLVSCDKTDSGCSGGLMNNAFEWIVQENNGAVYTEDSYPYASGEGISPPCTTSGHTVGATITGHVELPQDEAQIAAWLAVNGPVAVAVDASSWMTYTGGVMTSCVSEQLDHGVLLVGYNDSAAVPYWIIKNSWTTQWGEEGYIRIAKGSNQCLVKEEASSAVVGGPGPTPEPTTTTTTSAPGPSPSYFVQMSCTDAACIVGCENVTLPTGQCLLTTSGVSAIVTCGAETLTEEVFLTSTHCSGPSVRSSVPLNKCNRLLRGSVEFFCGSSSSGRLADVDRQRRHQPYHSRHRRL
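Purified cruzain at 1.5 nM, pre-incubated 15 min with compound at room temperature in 100 mM sodium acetate pH 5.5, 5 mM DTT, 0.00005% Triton X-100. Reaction started with 2 uM Z-FR-AMC; AMC fluorescence increase over 60 s gives rate.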
Cruzain inh Det: cruzain (T. cruzi) inhibition with detergent. purified cruzain, Z-FR-AMC fluorescence, 0.01% Triton. P25779. actives 0.43% (n = 200,000). Potency, µM, without a hit: max response, negative = inhibition, usual class: inhibitors;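 also: plate controls were neutral wells for no effect and buffer without enzyme for full effect; nearly all actives have a fitted effect of over 40% in size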
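Sodium acetate buffer (100 mM, pH 5.5) containing 5 mM DTT and 0.01% Triton X-100 hosted 1.5 nM cruzain and test compound for 15 min at room temperature. Cleavage of 2 uM Z-FR-AMC was then tracked by fluorescence.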
The depositor's hits bear a star; ? = inconclusive. Calls follow the shape of the dose curve; as a rule, active = well fitted curve in the direction sought with a large enough effect; inconclusive = small, poorly fitted or top-dose-only effect, or another doubt; inactive = no such curve, though single readings can be large; an effect the other way counts as inactive or inconclusive. Potency is read from the fitted curve at half-maximal effect.

SMILES | Cruzain noTriton | Cruzain inh Det
Cc1ccc(CCNC(=O)c2ccc(CSCc3ccccc3Cl)o2)cc1 | 8% | -1%
CCOC(=O)C1=C(CN2CCN(c3ccc(Cl)cc3)CC2)NC(=O)NC1c1ccc(OC)cc1 (stereo unspecified) | -3% | 0%
CN1C(=O)/C(=C/c2cc(N=Nc3ccccc3)ccc2O)SC1=S | 16µM* | -5%
O=C(Cn1nnc(-c2ccccc2Cl)n1)N/N=C/c1ccc(-c2cccc(Cl)c2)o1 | 32µM* | -4%
Cc1cccc(C2=NN(c3ccccc3)[C@@H](C(=O)N3CCOC3=O)[C@@H]2c2ccc(Cl)cc2)c1 | 22µM* | -5%
O=C(CSc1nc(Nc2ccccc2)c2ccccc2n1)c1ccc(Cl)cc1 | ? | -3%
Cn1c(=O)cnc2cnc(Nc3ccccc3)nc21 | 25µM* | -6%
Cc1ccc(C2C(/C=C3/SC(=S)NC3=O)=C(c3cccs3)Oc3ccccc32)cc1 (stereo unspecified) | 7.9µM* | -2%
COc1cc(C2C(C#N)=C(N)Oc3c2ccc2ccccc32)ccc1OCC(=O)Nc1ccccc1C (stereo unspecified) | 13µM* | 1%
O=C(CCC1CCCC1)Nc1nnc(-c2ccc3c(c2)OCO3)s1 | 10µM* | 0%
Cc1cc(C)c(S(=O)(=O)N2CCN(c3ccc([N+](=O)[O-])c(-n4nc(C)cc4C)c3)CC2)c(C)c1 | 20µM* | -1%
CC1=C(C(=O)N2CCCCC2)C(c2cccc(Cl)c2)n2c(nc3ccccc32)N1 (stereo unspecified) | -3% | -4%
Cc1nc(NC(=O)CC(C)C)sc1-c1csc(Nc2ccc(Cl)cc2Cl)n1 | 16µM* | -1%
COc1ccc(/C=C/c2nc(C#N)c(N3CCCCC3)o2)cc1OC | -4% | -13%
O=C(Cn1nc(C(F)(F)F)c2c1CCCC2)Nc1ccc(Br)cc1 | -8% | -5%
Cc1cc(F)ccc1S(=O)(=O)NCC(c1ccco1)S(=O)(=O)c1cccs1 (stereo unspecified) | 15% | 0%
O=C(COc1ccc(F)cc1)OCc1cc(=O)n2nc(C3CC3)sc2n1 | -8% | -3%
COc1cccc(NC(=O)c2oc3ccc(S(=O)(=O)N4CCC5(CC4)OCCO5)cc3c2C)c1 | ? | -2%
CC1CC1C(=O)OCc1cc(=O)n2cc(Br)ccc2n1 (stereo unspecified) | -3% | 1%
CNS(=O)(=O)c1cccc(C(=O)OCC(=O)/C=C2/N(C)c3ccccc3C2(C)C)c1 | 3% | -14%
Cc1ccccc1CS(=O)(=O)Cc1ccc(C(=O)NCCc2ccc(Cl)cc2)o1 | 22% | -1%
CCc1ccc(NC(=O)c2ccc(F)c(S(=O)(=O)N3CCc4ccccc4C3)c2)cc1 | ? | 1%
COc1cc(C)ccc1OCCSc1nc2ccc(NC(C)=O)cc2s1 | ? | -10%
C[C@@H](C1[C@@H](O)CC2C3C=CC4C[C@@H](O)CC[C@]4(C)[C@H]3CC[C@@]21C)[C@@H]1CCCCN1 (stereo partly specified) | -5% | -2%
N#C[C@H](C(=O)O)C(c1c(Cl)cccc1Cl)[C@H](C#N)C(=O)O | 1% | 2%
SMILES | Cruzain noTriton | Cruzain inh Det
Cc1ccccc1C(=O)NC(CC(C)C)C(=O)OCc1cc(=O)n2cc(Br)ccc2n1 (stereo unspecified) | 16µM* | 14µM*
COc1cc2c(cc1NC(=O)C(C)Sc1cccc[n+]1[O-])oc1ccccc12 (stereo unspecified) | ? | -24%
COc1ccc(-c2cc(C3CC3)nc3sc(C#N)c(N)c23)cc1 | -4% | -10%
CCc1ccc(S(=O)(=O)N(C(C)=O)c2ccc3oc4c(c3c2)CCCC4)cc1 | -8% | -5%
CCn1c(COc2ccc3c(c2)CCCC3)nnc1SCC(=O)Nc1nccs1 | 7.9µM* | 9%
CSc1cccc(NC(=O)Cn2c3ncccc3c(=O)n2-c2ccc(C)cc2)c1 | ? | -8%
Cc1ccc(C(=O)ON=C2CCN(c3ccc([N+](=O)[O-])cc3)CC2)cc1 | 32µM* | -3%
Cc1ccc(S(=O)(=O)N2CCCCC2)cc1NC(=O)COC(=O)CNC(=O)c1cc(Cl)cc([N+](=O)[O-])c1 | 20µM* | 10µM*
CNC(=O)c1c(N)sc2c1CCCCC2 | -15% | -16%
CC(C)NC(=O)COC(=O)CNC(=O)c1cc(Cl)cc([N+](=O)[O-])c1 | 7.9µM* | 7.9µM*
Cc1cccc(C2=NN(c3ccccc3)[C@@H](C(=O)N3CCOC3=O)[C@@H]2c2ccc(F)cc2)c1 | ? | -7%
COc1ccc(-c2cc3nc(C)c(CCC(=O)N4CCN(c5ccc(F)cc5)CC4)c(C)n3n2)c(OC)c1 | ? | 2%
Cc1nn(C)c(C)c1/C=C1/SC(=S)NC1=O | 3% | 2%
COc1cccc2cc(C(=O)Nc3ccc(CC(=O)O)cc3)c(=O)oc12 | -14% | -3%
CCCCn1c(/C=N/Nc2nc3ccccc3[nH]2)nc2ccccc21 | ? | -11%
COc1cc(S(=O)(=O)NCCc2c(C)[nH]c3ccccc23)c(C)cc1C | 16% | -15%
Cc1nc(NC(=O)c2ccccc2)sc1Cc1ccc2c(c1)OCO2 | ? | -4%
C=CCn1c(=O)c2ccc(C(=O)NCc3ccccc3)cc2n(Cc2ccc(Cl)cc2)c1=O | -28% | -4%
COC(=O)Cc1nnc(NC(=O)c2ccccc2)s1 | -8% | -2%
C[C@@H]1C(c2ccccc2)=NN(c2ccc(Br)cc2)[C@H]1C(=O)N1CCOC1=O | ? | -2%
COc1ccc(CC(=O)Nc2ccc(-c3nc4ccccc4s3)c(C)c2)cc1OC | -9% | 1%
COc1ccccc1NC(=O)c1cc2cc3ccc(OC)c(Cl)c3nc2s1 | 3% | -4%
CCOC(=O)c1c(NC(=O)c2nc(S(C)(=O)=O)ncc2Cl)sc(C(C)=O)c1C | -21% | -3%
CCCCCC(=O)Nc1nc(C)c(-c2csc(Nc3cc(OC)ccc3OC)n2)s1 | ? | 5%
CCc1ccc(CN(C(=O)Nc2cccc(Cl)c2)c2ccccn2)cc1 | -20% | -5%
SMILES | Cruzain noTriton | Cruzain inh Det
CCOc1ccc(NC(=O)c2ccc3c(c2)c(C)c(C)n3Cc2ccc(F)cc2)cc1 | 25µM* | 2%
O=[N+]([O-])c1ccc(N/N=C\c2ccccc2OCc2ccccc2)cc1 | 25µM* | -3%
O=C(Cn1c(=O)oc2cc(S(=O)(=O)NC3CCCC3)ccc21)Nc1ccc(F)c(F)c1 | 0% | -6%
CC(=O)Nc1ccc(NC(=O)C(C)OC(=O)/C=C/c2cn(-c3ccccc3)nc2-c2cccnc2)cc1 (stereo unspecified) | ? | -9%
COC(=O)c1c(NC(=S)Nc2cc(OC)c(Cl)cc2OC)sc2c1CCCCC2 | 16µM* | -2%
CCCN(CCC)C(=O)Cn1c(=O)n(-c2ccc(CC)cc2)c(=O)c2ccc(C(=O)NCCc3ccccc3)cc21 | 0% | -1%
Cc1cccc(C2=NN(c3ccc(Br)cc3)[C@@H](C(=O)N3CCOC3=O)[C@@H]2c2ccc([N+](=O)[O-])cc2)c1 | 6.3µM* | 1%
Cc1ccc2c(CC(=O)N3CCc4ccccc43)coc2c1 | 0% | -10%
